From the supplement of paper PMC11732987, “Enantioselective OTUD7B fragment discovery through chemoproteomics screening and high-throughput optimisation” (Communications Chemistry, 2025)

Tests used:
Assay in all cases: log2 ratio of Biotin-Ahx-Ub-VS probe labelling (fragment/DMSO); higher = less target engagement (more negative = stronger competition), active = hit call of the paper (q ≤ 0.05, log2 ratio ≤ -1)
Details in all cases: compound concentration: 200 uM; treatment time: 3 h
[1] = biological target: T1, OTUD6B (UniProt Q8N6M0)
T1 sequence (whole entry): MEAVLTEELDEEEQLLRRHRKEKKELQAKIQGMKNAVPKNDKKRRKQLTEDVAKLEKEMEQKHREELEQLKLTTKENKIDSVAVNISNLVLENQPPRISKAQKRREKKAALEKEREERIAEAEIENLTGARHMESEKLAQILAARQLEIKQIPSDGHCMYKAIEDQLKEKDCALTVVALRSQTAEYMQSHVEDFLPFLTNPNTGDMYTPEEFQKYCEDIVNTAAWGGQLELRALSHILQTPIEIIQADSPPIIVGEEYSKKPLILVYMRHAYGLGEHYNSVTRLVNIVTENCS
Outline: (§1)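 Using Biotin-Ahx-Ub-VS at 0.5 µM final for 1 h, DUBs were labelled in HEK293T lysate (495 µg per sample) that had first been treated in triplicate with fragment at 200 µM or vehicle for 3 h. NeutrAvidin enrichment, LysC and trypsin digestion and diaPASEF LC-MS/MS followed. Spectronaut label-free quantities were global-median-normalised. Values are average log2 fragment/vehicle ratios by unpaired t-test, using proteins with ≥2 unique peptides.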

[2] = biological target: T2, OTUD7B (UniProt Q6GQQ9)
T2 sequence (whole entry): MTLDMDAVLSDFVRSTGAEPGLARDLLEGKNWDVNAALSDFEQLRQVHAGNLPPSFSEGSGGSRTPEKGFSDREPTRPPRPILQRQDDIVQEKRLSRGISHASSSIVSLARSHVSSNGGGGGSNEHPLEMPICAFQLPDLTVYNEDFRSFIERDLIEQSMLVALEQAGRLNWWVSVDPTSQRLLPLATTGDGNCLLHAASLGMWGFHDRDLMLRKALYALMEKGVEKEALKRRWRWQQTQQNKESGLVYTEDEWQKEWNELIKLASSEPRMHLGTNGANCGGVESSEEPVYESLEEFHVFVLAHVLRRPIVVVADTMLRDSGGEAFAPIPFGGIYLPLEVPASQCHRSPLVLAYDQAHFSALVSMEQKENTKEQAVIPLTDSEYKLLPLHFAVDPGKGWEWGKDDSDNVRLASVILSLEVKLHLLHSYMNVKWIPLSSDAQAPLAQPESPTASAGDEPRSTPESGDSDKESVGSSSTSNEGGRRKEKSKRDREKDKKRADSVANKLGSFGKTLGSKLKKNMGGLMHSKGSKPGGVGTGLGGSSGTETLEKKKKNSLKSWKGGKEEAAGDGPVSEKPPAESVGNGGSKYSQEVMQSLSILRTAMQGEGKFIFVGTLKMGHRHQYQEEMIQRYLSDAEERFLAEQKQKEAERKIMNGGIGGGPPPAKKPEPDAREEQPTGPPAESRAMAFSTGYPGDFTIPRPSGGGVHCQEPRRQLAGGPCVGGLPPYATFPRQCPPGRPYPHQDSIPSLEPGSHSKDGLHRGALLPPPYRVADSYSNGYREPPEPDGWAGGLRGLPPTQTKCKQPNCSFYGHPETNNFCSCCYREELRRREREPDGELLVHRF
Outline: as §1

[3] = biological target: PRPF8 (UniProt Q6P2Q9)
Outline: as §1

[4] = biological target: T3, PSMD7 (UniProt P51665)
T3 sequence (whole entry): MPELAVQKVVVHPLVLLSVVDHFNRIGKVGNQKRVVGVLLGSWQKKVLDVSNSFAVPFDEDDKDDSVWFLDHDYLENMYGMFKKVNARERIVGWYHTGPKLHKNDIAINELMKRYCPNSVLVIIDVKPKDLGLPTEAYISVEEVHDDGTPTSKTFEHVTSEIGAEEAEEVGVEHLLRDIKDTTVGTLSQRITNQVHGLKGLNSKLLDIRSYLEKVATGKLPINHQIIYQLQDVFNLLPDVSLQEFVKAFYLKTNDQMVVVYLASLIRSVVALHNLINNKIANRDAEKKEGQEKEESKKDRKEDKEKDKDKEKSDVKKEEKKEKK
Outline: as §1

[5] = biological target: UCHL1 (UniProt P09936)
Outline: as §1

[6] = biological target: T4, UCHL3 (UniProt P15374)
T4 sequence (whole entry): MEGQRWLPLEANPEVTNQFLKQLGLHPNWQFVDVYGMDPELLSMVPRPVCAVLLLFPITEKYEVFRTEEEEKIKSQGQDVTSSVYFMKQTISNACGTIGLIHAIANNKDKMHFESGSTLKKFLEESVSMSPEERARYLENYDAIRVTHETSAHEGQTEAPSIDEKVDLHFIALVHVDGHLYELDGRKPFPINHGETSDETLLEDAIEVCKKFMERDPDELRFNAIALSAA
Outline: as §1

[7] = biological target: T5, UCHL5 (UniProt Q9Y5K5)
T5 sequence (whole entry): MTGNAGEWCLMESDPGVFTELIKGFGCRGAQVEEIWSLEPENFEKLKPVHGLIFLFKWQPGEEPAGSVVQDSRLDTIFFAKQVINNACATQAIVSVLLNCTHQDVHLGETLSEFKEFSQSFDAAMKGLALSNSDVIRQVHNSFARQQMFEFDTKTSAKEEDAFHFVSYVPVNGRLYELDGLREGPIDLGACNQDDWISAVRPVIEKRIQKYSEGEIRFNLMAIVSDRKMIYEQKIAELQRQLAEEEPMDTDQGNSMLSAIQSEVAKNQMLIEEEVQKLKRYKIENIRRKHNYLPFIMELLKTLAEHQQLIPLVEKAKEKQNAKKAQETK
Outline: as §1

[8] = biological target: USP10 (UniProt Q14694)
Outline: as §1

[9] = biological target: T6, USP15 (UniProt Q9Y4E8)
T6 sequence (whole entry): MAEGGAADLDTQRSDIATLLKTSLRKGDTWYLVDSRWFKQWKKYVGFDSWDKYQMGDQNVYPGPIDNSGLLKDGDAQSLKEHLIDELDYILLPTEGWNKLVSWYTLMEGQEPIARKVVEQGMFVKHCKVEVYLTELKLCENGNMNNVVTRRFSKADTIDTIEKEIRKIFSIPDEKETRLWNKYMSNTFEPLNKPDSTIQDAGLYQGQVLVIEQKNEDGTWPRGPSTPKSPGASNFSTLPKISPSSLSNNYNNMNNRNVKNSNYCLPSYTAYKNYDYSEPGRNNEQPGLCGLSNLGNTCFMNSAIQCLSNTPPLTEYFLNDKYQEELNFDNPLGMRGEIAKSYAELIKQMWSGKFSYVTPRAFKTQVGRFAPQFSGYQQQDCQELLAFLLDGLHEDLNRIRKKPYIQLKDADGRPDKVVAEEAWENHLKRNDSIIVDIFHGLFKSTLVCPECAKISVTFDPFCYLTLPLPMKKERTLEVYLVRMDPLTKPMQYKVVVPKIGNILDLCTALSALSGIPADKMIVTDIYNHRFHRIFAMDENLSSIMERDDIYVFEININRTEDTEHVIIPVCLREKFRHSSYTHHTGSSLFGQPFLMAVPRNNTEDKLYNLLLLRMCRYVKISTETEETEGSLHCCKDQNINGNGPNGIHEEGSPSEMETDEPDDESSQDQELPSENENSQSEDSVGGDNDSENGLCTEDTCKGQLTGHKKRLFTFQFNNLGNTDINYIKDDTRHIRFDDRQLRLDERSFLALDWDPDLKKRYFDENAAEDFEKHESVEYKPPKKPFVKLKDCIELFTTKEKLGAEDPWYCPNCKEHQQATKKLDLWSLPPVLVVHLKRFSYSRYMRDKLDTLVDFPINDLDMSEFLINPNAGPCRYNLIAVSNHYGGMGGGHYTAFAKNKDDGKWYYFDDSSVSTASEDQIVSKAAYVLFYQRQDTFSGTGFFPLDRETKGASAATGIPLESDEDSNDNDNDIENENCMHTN
Outline: as §1

[10] = biological target: USP16 (UniProt Q9Y5T5)
Outline: as §1

Measured: log2 ratio of Biotin-Ahx-Ub-VS probe labelling

UCHL1, sequence (P09936 whole entry, looked up): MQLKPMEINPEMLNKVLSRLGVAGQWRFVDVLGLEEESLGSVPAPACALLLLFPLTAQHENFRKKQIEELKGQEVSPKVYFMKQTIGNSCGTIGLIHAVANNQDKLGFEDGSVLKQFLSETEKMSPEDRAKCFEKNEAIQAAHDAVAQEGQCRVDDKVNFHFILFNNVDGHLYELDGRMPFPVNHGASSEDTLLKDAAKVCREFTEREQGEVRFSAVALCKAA
USP10, sequence (Q14694 whole entry): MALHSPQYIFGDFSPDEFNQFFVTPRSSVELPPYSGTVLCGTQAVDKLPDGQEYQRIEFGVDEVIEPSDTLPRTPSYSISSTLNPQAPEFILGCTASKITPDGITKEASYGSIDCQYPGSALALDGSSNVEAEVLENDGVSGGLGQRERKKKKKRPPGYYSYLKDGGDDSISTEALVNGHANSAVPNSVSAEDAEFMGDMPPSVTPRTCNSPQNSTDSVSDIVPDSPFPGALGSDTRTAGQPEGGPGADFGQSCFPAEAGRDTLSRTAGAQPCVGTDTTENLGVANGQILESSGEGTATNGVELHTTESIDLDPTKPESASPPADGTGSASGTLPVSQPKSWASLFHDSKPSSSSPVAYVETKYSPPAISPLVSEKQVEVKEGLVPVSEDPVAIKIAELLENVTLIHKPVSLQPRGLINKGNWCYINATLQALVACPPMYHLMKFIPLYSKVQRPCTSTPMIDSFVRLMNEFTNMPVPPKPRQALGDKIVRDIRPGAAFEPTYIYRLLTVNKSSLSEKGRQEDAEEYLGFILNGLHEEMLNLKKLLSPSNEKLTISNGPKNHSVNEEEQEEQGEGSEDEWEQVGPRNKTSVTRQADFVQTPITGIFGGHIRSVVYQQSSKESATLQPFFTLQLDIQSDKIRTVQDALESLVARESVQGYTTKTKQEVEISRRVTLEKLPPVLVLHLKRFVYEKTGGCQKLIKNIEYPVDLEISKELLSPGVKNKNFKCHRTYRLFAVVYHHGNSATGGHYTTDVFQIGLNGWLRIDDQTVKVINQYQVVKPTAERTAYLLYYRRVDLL
USP16, sequence (Q9Y5T5 whole entry, looked up): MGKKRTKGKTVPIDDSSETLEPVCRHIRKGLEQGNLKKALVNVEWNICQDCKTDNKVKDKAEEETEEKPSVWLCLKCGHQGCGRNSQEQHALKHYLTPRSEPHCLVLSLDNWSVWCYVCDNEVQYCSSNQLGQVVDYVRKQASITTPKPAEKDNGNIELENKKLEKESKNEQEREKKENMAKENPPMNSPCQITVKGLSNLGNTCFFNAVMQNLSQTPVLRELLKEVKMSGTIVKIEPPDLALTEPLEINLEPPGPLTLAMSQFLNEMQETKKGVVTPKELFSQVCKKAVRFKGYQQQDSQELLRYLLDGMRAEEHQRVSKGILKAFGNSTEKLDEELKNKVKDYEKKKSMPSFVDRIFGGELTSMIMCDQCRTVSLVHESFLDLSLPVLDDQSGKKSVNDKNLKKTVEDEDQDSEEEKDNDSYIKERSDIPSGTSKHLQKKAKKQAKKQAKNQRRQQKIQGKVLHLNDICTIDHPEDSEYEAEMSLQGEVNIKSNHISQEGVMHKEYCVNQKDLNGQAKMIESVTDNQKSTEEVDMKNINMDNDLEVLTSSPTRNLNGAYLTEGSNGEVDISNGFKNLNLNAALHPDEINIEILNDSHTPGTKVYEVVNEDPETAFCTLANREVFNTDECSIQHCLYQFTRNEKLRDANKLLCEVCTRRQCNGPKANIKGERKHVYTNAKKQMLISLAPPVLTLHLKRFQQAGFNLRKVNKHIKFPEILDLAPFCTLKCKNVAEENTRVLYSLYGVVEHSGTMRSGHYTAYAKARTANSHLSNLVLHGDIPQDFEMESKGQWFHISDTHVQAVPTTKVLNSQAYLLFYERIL

Cc1ccccc1C1(CNC(=O)CCl)CCOCC1
inactive: [1] -0.054 | [2] -0.293 | [3] -0.0655 | [4] -0.0606 | [6] 0.231 | [7] -0.272 | [8] -0.0236 | [9] -0.102 | [10] 0.242
active: [5] -1.45
